Experimental data from PubChem BioAssay AID1159580 (chemical genetic matrix, 2015).
The campaign covered roughly 5,500 compounds. About 2,000 (36%) were called active. Another 18% or so got no clear call; they are omitted. No stated cut-off is given here; in the data, active means normalized growth mostly below about 0.91 (no sharp cut-off); inconclusive means no clear call, values can overlap the other calls; inactive means mostly above about 0.92. This is one part of the list.

Experiment: chemical genetic growth profiling, strain panel (AID 1159580);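 further: tested at 20 µM; growth read once vehicle control cultures reached saturation at 30 °C; 1 = growth at the plate median or of vehicle wells; lower values mean less growth of the strain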
Settings: S. cerevisiae deletion strains, growth OD

Measured: normalized growth

COc1ccc2c(c1OC)C(=O)O[C@H]2[C@@H]1c2cc3c(cc2CCN1C)OCO3
inactive: locus YAL013W, strain DEP1, hits give low values 1.01 | locus YAL040C, strain CLN3, hits give low values 0.973 | locus YCL061C, strain MRC1 (second series), hits give low values 1.01 | locus YDR363W, strain ESC2, hits give low values 1.02 | locus YER002W, strain NOP16, hits give low values 1.03 | locus YMR263W, strain SAP30, hits give low values 1 | locus YNL197C, strain WHI3, hits give low values 1.01 | locus YNL224C, strain SQS1, hits give low values 0.996 | locus YNL322C, strain KRE1, hits give low values 1.02 | locus YOR083W, strain WHI5 (second series), hits give low values 1.07 | locus YPL055C, strain LGE1, hits give low values 1.01
active: locus YGR078C, strain PAC10, hits give low values 0.428
